# Measurements reported in the supplement of paper PMC3334620.
# The full ranking holds about 33,000 sequences; the median of “E-score (-0.5 to 0.5)” is about -0.035, and the highest 2% start at about 0.35. Many of the other results were omitted from the sample, so the highest values are more common in it than they were.
# Target: T1, Pdr3 (UniProt P33200)
# T1 sequence: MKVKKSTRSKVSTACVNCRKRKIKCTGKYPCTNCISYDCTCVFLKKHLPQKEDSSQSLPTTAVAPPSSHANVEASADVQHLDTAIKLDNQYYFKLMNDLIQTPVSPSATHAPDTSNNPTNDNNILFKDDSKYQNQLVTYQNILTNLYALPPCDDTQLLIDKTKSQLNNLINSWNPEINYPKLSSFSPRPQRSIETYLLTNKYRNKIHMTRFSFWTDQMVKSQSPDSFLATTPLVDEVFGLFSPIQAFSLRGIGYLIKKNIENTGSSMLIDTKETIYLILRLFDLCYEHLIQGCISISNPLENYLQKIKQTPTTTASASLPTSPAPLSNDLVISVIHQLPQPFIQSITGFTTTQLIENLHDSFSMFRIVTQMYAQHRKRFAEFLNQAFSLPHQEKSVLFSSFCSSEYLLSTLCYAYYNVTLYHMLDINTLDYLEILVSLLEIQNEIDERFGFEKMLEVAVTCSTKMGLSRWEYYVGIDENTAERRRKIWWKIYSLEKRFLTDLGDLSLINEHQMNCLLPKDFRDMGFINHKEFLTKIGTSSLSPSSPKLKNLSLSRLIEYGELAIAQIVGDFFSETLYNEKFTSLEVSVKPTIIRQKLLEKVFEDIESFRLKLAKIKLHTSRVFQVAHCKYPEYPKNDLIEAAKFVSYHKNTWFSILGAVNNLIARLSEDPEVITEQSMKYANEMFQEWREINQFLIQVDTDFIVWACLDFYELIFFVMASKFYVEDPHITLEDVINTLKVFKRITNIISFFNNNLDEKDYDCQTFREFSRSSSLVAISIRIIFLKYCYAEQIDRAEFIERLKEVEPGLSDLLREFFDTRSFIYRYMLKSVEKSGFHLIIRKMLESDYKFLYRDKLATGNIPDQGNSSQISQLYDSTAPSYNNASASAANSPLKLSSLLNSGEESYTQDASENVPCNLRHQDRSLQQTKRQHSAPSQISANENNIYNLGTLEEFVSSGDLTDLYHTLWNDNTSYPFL
# Test: PBM E-score (8-mer binding enrichment) (E-score (-0.5 to 0.5)); higher = stronger / more preferred TF binding
# Details: protein concentration: 200 nM; construct: GST-full length
# Method in brief: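 Each ungapped eight-base word and its reverse complement, pooled, received an E-score from the Universal PBM Analysis Suite. Underlying scans, normalised with masliner, recorded fluorescent anti-GST bound to GST-tagged yeast transcription factors. These were applied at about 100-200 nM to universal all-10-mer Agilent arrays double-stranded by primer extension.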
row,Sequence,PBM E-score
1,CAGTCTTC,-0.147
2,CCTAGATC,-0.201
3,AGGGAACC,-0.00025
4,CGGAATAC,0.427
5,CATGCCGG,0.36
6,AACGTGAT,-0.0792
7,ACTCCGAC,0.255
8,ATGACCCA,-0.0734
9,GTACTCGA,-0.0779
10,GAGCGGAC,0.0792
11,CAGTCCCG,0.273
12,GTGCTTCA,-0.0273
13,ATCGTTTG,0.0176
14,CGCGGGTC,0.331
15,AAGCCCGG,0.379
16,CAAAGAGC,-0.0254
17,CCCGCGAA,0.206
18,ACGCTACC,-0.183
19,AAATGATG,0.133
20,GCGCCGGA,0.384
21,CGTCCGGA,0.433
22,GGCGCCTA,-0.0415
23,CGCCCGGC,0.293
24,CCCAGATC,-0.145
25,ACCTTTCT,-0.129
26,TCCGCAGA,0.258

row,Sequence,PBM E-score
1,GTCCGTTA,0.321
2,CCTCTACC,-0.104
3,GGGGAAAC,0.206
4,ACTCGGAA,0.427
5,GGAGCACA,0.0257
6,GCGGAACA,0.474
7,GCTCGAAA,0.0413
8,AATGAAAC,0.059
9,CAGGATCG,0.0205
10,CACCGGAA,0.46
11,AAACCCGA,0.243
12,ATGCGGAG,0.0777
13,GAAGGGCC,0.00364
14,CGCTTCCC,0.0936
15,AAGGATCA,-0.14
16,CCCGCTCG,0.133
17,AGTCCCGA,0.147
18,ATACTCGC,0.162
19,GTCCGCAA,0.259
20,ATCACGGA,0.391
21,AAGGGATT,-0.172
22,TGGAGTAA,-0.0368
23,ATTCCGTC,0.42
24,CTAACGGC,-0.00464
25,CGGCGCCG,0.463
26,ACGTCTTG,-0.178

row,Sequence,PBM E-score
1,AGCTGTCC,-0.116
2,ACCGGATG,0.249
3,CCTCAAGC,-0.113
4,ATCCTTGG,-0.0819
5,CACGGATG,0.284
6,AAATTCCG,0.418
7,GGATAAAC,0.195
8,TCCCCGGA,0.411
9,ACCGTCAA,-0.00477
10,GGGAATGA,0.219
11,AATCCGCT,0.16
12,AGATAGGC,-0.16
13,GTTGATCA,0.0338
14,AGTCCGGC,0.216
15,CATCCCGA,0.352
16,ACCTTCCC,0.0674
17,ACTCCGCG,0.397
18,ATCACCCG,0.358
19,TCGGATAA,0.307
20,ATATCGAT,0.104
21,GAGGAAGA,0.0527
22,GACCAATA,-0.0553
23,AACTGCGC,-0.146
24,ACCGGGGC,0.224
25,CGGAAGCA,0.428
26,GTAACCGA,0.0824

row,Sequence,PBM E-score
1,AGGGAACT,0.0568
2,CAATCCGC,0.265
3,GCACGGGA,0.315
4,AGAAGCCG,0.213
5,CCGGAAAC,0.447
6,CCGTGGAG,0.382
7,ATGGAAGA,-0.243
8,TCCGGTAA,0.307
9,GGACCGCA,0.243
10,ACTGGGAC,-0.0292
11,CCCGGCGG,0.382
12,AGCGGAAT,0.392
13,AGCCGGTG,0.187
14,CACCGACC,0.0698
15,CGATTTCA,-0.0484
16,TCTCTACA,-0.249
17,AGAACGGA,0.316
18,CGGTCCGA,0.378
19,AAACGGGA,0.352
20,CAGTTGGA,-0.0903
21,GTGCGACA,-0.0394
22,ACGTCGGA,0.175
23,AGCCGAGC,0.267
24,ATCCCGTC,0.311
25,AATTCCGG,0.449
26,TAGGCTAA,-0.288

row,Sequence,PBM E-score
1,CTATCCTA,-0.0548
2,CGGCGAGA,0.0811
3,GAGGAACA,0.147
4,AGGAATGA,-0.0139
5,AGTTTCCC,0.0499
6,AAGGAACC,0.217
7,GCACCGGC,0.146
8,CTACAAAG,-0.116
9,ATGACGGA,0.362
10,AGATTCAT,-0.0927
11,ATCCGTTA,0.364
12,CGGAAGTA,0.393
13,GGGACGAA,0.162
14,CAAAAACC,0.0333
15,AGCTCGGA,0.316
16,ATCGGAAG,0.359
17,AGTCATGG,-0.234
18,GCTCGGTA,0.123
19,AGTGTCGA,0.0406
20,CGCTAAAA,0.00276
21,CCGCGCGA,0.303
22,GATCCCGC,0.371
23,AACAGCTT,0.048
24,CGCGCGCG,0.372
25,AAAACTTC,-0.029
26,CCGATCCA,0.155

row,Sequence,PBM E-score
1,ACGGAGCG,0.337
2,AGAGTATA,-0.259
3,AGGCAGCC,0.0506
4,ACGGATAC,0.368
5,ATTCCGAA,0.436
6,ATGGAATA,0.205
7,CGGTTCCC,0.153
8,CTCAAACC,-0.0558
9,GTAAGAAC,-0.0573
10,GAGACTCC,0.0113
11,CCGGGGAG,0.332
12,CATTCGGC,0.145
13,TTATGGAA,0.0348
14,AGGAAACA,-0.0166
15,ACGATCCG,0.368
16,ATCGGAGA,0.25
17,CTAACAGA,-0.028
18,AGTGCGGA,0.377
19,ATGGAACA,-0.0996
20,ACCGGAGT,0.234
21,GGGGATAA,0.0548
22,AGGGCCTG,-0.195
23,CTCCGGTA,0.321
24,CCTCGGCG,0.376
25,TATTCTAA,0.0298
26,CTGCTCGA,-0.176

row,Sequence,PBM E-score
1,ACCCGGGT,0.446
2,GGCGGTTA,0.0539
3,GAAGGAAC,0.0934
4,ACTAGAGG,-0.161
5,CGGTACCG,0.362
6,TGCGGACA,0.237
7,CTCTCGTA,-0.00771
8,ATTATCCC,0.185
9,ACGGCCCG,0.22
10,AGTCGGAC,0.117
11,CCGGGAAG,0.359
12,GGATTCCC,0.231
13,AATTCAGC,0.0247
14,AGGATCCA,-0.0311
15,CCACGGAA,0.484
16,ATAACGCG,0.168
17,ATTTCCTC,0.154
18,AGCACCCT,-0.284
19,AGGAGAAT,-0.00643
20,ATACCGGA,0.303
